{"source": "PubChem BioAssay (NCATS)", "note": "Records with an inconclusive call do not appear. Entries that show only a call come without a potency. The source made the active and inactive calls. Calls follow the shape of the dose curve; as a rule, active = well fitted cell-killing curve with a large enough effect; inconclusive = small, poorly fitted or top-dose-only effect, or effect the other way; inactive = no such curve, though single readings can be large or run the other way. Potency is read from the fitted curve at half-maximal effect."}
{"assay": "Quantitative High-Throughput drug screen in 47 multiple myeloma cell lines against the NCATS MIPE library collection: Delta47_JCRB cell viability assay (AID 1918925; also: nearly all actives have a fitted effect of over 45% in size)", "conditions": "Delta47 myeloma viability, CellTiter-Glo ATP, 48 h; series mostly up to 45.8 µM", "procedure,_shortened": "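Approved and investigational drugs from MIPE 4.0 were added by pin tool to 500 cells per well. After 48 hours at 37C, ATP-based CellTiter-Glo luminescence indicated remaining viability.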"}
{"molecule": "O=P(O)(O)C(O)(Cc1cccnc1)P(=O)(O)O", "Potency": "inactive"}
{"molecule": "CC1(C)[C@H](C(=O)O)N2C(=O)C[C@H]2S1(=O)=O", "Potency": "inactive"}
{"molecule": "CNS(=O)(=O)CCc1ccc2[nH]cc(C3CCN(C)CC3)c2c1", "Potency": "1180 nM (active)"}
{"molecule": "COc1ccc2cc3[n+](cc2c1OC)CCc1cc2c(cc1-3)OCO2", "Potency": "5260 nM (active)"}
{"molecule": "CNC(=O)c1cc(Oc2ccc(NC(=O)Nc3ccc(Cl)c(C(F)(F)F)c3)cc2)ccn1", "Potency": "16600 nM (active)"}
{"molecule": "O=C(O)c1cccnc1", "Potency": "inactive"}
{"molecule": "NC1(c2ccc(-c3nc4ccn5c(=O)[nH]nc5c4cc3-c3ccccc3)cc2)CCC1", "Potency": "332 nM (active)"}
{"molecule": "NNC(=O)c1ccncc1", "Potency": "inactive"}
{"molecule": "Cc1nnc(C(=O)NC(C)(C)c2nc(C(=O)NCc3ccc(F)cc3)c(O)c(=O)n2C)o1", "Potency": "inactive"}
{"molecule": "CC1=NN(c2ccccc2)C(=O)C1", "Potency": "inactive"}
{"molecule": "Nc1nc(F)nc2c1ncn2[C@@H]1O[C@H](CO)[C@@H](O)[C@@H]1O", "Potency": "148 nM (active)"}
{"molecule": "CC(C(=O)O)c1ccc2c(c1)CC(=O)c1ccccc1S2", "note": "(stereo not drawn)", "Potency": "inactive"}
{"molecule": "Cc1onc(-c2ccccc2Cl)c1C(=O)N[C@@H]1C(=O)N2[C@@H]1SC(C)(C)[C@@H]2C(=O)O", "Potency": "inactive"}
